Data as given in PubChem BioAssay (NCATS).
Records with an inconclusive call do not appear. A call without a number means that no potency is given here. The source made the active and inactive calls. Calls come from the whole dose curve; as a rule, active = well fitted inhibition curve with a large enough effect; inconclusive = small, poorly fitted or top-dose-only effect; inactive = flat fitted curve, though single readings scatter.

Test: P-glycoprotein substrates identified in KB-8-5-11 adenocarcinoma cell line, qHTS therapeutic library screen (AID 1346987); note: nearly all actives have a fitted effect of over 65% in size
Settings: KB-8-5-11 (P-gp overexpressing) viability, CellTiter-Glo, 72 h; series mostly up to 44.5 µM
Procedure, shortened: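 In this qHTS, P-gp-rich KB-8-5-11 cells received library compounds across a concentration range. Viability was quantified by luminescence after 72 h at 37 degree C.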
For `CCC(=O)NCC[C@@H]1CCc2ccc3c(c21)CCO3`, the Potency was “inactive”. In the case of `O=C1C(CCC(O)c2ccc(F)cc2)C(c2ccc(O)cc2)N1c1ccc(F)cc1` (stereo not drawn), the Potency is reported as “inactive”. With `CNC(=O)[C@H](CC1=CN=C2C=CCC=C12)NC(=O)[C@@H](CC(=O)NO)CC(C)C` the Potency was “inactive”.
